Screens (PubChem BioAssay)
The sample as a whole holds a higher share of hits than the screen did.
RE007 growth inh: less growth of the S. pombe RE007 Vpr strain; S. pombe RE007 Vpr strain, BacTiter-Glo ATP luminescence, 24 h; Potency, µM (highest dose often 92.2 µM), for inactives: at the top dose activity change, negative = less growth, actives largely listed as inhibitors; 360,000 compounds, 0.21% hits; active = well fitted falling curve with a large enough effect; inconclusive = small, poorly fitted or top-dose-only effect; inactive = no such curve, though single readings can be large or run the other way; also: potency is read from the fitted curve at half-maximal effect; % is scaled to controls: 0 for no effect and ±100 for the full control effect; nearly all actives have a fitted effect of over 50% in size
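Fission yeast strain RE007, carrying one chromosomally integrated HIV-1 vpr copy, was seeded at OD 0.01 in PMG+AL medium with 23 nL pinned compound. After 24 h at 30 °C and 99% humidity, viability was read by BacTiter-Glo luminescence.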
Tb PYK inh: T. brucei pyruvate kinase inhibition; 410,000 compounds, 0.12% hits; Potency, µM (doses to about 76.8 µM), without a hit: at the highest dose activity, negative = inhibition, hits mostly inhibitors; AID 624173; Q57TT1; TbPYK enzyme, Kinase-Glo Plus ATP luminescence, 45 min; also: potency is read from the fitted curve at half-maximal effect; % is scaled to controls: 0 for no effect and ±100 for the full control effect; nearly all actives have a fitted effect of over 50% in size
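Luminescence from Kinase-Glo Plus, added after a 45-minute room-temperature reaction, served as the end-point read-out. The enzyme and substrate were preincubated with compound before ADP (130 uM final) initiated turnover. Concentration-effect curves came from normalized qHTS data.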
Cycloheximide cs: affects cycloheximide protein synthesis inhibition readout, counter-screen; AID 2314; max response, %; cell reporter, cycloheximide protein synthesis inhibition counterscreen; 300,000 compounds, 12% hits; in the data active = max response mostly above about 13%, no sharp cut-off; inactive = mostly below about 14%; also: read at 38.3 µM for the half of the compounds with a filed dose; 0% is about no effect
FBPA Giardia inh: inhibitors of Giardia lamblia fructose-1,6-bisphosphate aldolase; A8B2U2; Potency, µM (series often up to 59.6 µM), inactives show at the highest dose activity, negative = inhibition, most hits filed as inhibitors; purified Giardia FBPA; 290,000 compounds, 0.71% hits; also: potency is read from the fitted curve at half-maximal effect; % is scaled to controls: 0 for no effect and ±100 for the full control effect; nearly all actives have a fitted effect of over 55% in size
Target sequence (A8B2U2 whole entry, looked up): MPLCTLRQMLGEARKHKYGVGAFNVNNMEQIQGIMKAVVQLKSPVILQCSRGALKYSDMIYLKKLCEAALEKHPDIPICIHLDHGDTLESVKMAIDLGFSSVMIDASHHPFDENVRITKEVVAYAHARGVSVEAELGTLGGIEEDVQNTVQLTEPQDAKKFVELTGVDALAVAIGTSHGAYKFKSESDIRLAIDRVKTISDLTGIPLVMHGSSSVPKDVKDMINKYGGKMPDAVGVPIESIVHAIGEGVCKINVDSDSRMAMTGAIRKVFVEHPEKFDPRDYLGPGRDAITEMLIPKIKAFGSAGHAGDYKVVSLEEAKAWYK
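40 nM FBPA preincubated 10 min at RT with compound (up to 57.5 uM final), then substrate plus GAPDH/TPI/NAD/arsenate coupling and diaphorase/resazurin added. Fluorescence read after 20 min at RT, 525/598 nm.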
Shiga inhibitor: Shiga toxin inhibition. Vero cells, Shiga toxin protein synthesis inhibition reporter. inhibition, % at 38.7 µM. 290,000 compounds, 9.2% hits; in the data active = inhibition mostly above about 28%, no sharp cut-off; inactive = mostly below about 43%; also: 0% is about no effect
LmPK inh: LmPK (Leishmania mexicana) enzyme inhibition | Q27686 | purified LmPK, Kinase-Glo ATP luminescence, 1 h | Potency, µM (doses to about 57.5 µM), inactives show top-dose activity change, negative = inhibition, usual class: inhibitors | 290,000 compounds, 0.37% hits | AID 1721; also: potency is read from the fitted curve at half-maximal effect; % is scaled to controls: 0 for no effect and ±100 for the full control effect
Target sequence (Q27686 whole entry, looked up): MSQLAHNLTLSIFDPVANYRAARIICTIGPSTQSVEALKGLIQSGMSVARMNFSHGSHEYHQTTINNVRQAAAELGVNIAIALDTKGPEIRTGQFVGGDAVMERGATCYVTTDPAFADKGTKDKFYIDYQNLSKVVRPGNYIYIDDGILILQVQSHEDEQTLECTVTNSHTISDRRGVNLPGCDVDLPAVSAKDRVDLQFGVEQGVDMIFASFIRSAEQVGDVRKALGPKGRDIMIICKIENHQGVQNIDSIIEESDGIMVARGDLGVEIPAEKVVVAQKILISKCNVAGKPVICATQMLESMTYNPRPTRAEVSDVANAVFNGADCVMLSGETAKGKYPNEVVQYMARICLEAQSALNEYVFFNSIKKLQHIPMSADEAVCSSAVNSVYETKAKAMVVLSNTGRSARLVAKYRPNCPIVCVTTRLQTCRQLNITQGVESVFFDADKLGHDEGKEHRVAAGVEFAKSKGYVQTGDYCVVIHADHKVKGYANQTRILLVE
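Purified LmPK (0.1 nM) converted ADP (0.1 mM) to ATP with PEP (0.5 mM) in imidazole buffer pH 7.2 with KCl and MgCl2, 1 h at room temperature. ATP was read by Kinase-Glo luminescence; data normalized to uninhibited and no-enzyme controls.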
* hit, by the source's call; ? = inconclusive; / = no result shown; + = active, no number; [ ] = another dose, or the depositor's remark. Unless noted, calls follow the shape of the dose curve; as a rule, active = well fitted curve in the direction sought with a large enough effect; inconclusive = small, poorly fitted or top-dose-only effect, or another doubt; inactive = no such curve, though single readings can be large; an effect the other way counts as inactive or inconclusive.

SMILES | RE007 growth inh | Tb PYK inh | Cycloheximide cs | FBPA Giardia inh | Shiga inhibitor | LmPK inh
O=C(N[C@@H]1CC[C@@H](CCn2cc(-c3ccccc3)nn2)O[C@@H]1CO)c1cnccn1 | 7.8% | / | / | / | / | /
CC(C)c1nnc(NC(=O)Cc2ccccc2[N+](=O)[O-])s1 | / | -9.4% | 11.5* | 0.5% | + | -0.6%
O=c1c2ccccc2ncn1CCCOc1ccccc1[N+](=O)[O-] | 0.6% | 4.0% | 25.6* | -2.3% | 82.5* | -5.2%
O=C(Nc1ccc2nc(-c3ccco3)c(-c3ccco3)nc2c1)N1CCN(c2ccccn2)CC1 | 0.5% | ? | -4.7 | ? | -2.8 | 0.9%
S=c1[nH]nc(-c2ccccc2Cl)n1Cc1ccccc1 | 4.2% | 6.31µM* | -1.1 | -2.4% | 15.5 | -5.1%
O=C(NC1CCCCCC1)C1CCN(C(=O)N2CCOc3ccccc32)CC1 | / | -8.8% | / | / | / | /
O=C(NCc1ccccc1Cl)c1ccc2ccccc2n1 | -8.5% | 1.1% | 52.1* | -1.7% | 86.3* | 7.6%
COc1ccc(C(=O)Oc2ccc(C)cc2)cc1S(=O)(=O)N1CCOCC1 | 4.3% | -10.8% | / | / | / | /
O=c1oc2ccccc2cc1-c1cn2cccnc2n1 | 20.0%[3.69 µM] | / | 57.1* | -3.7% | 102.8* | -18.7%
S=C(Nc1ccc(Cl)cc1)c1nc2ccccc2s1 | 1.9% | 4.4% | 33.9* | 7.0% | 35.0 | -6.2%
Cn1c(-c2csc(-c3ccccc3)n2)n[nH]c1=S | -4.8% | ? | 16.1* | 12.5% | 24.9 | -1.6%
COc1ccc(C(=O)Oc2cccc3cccnc23)cc1[N+](=O)[O-] | 63.1µM* | -0.2% | -3.9 | -26.9% | 2.6 | 6.4%
CCCN(CCC)CCCNC(=O)C1CCN(c2nc3ccc(CC)cc3s2)CC1 | / | 5.0% | / | / | / | /
Brc1ccc(-c2nn3c(-c4ccccn4)nnc3s2)o1 | 1.4% | -1.9% | 14.2* | ? | 24.6 | 5.4%
O=C(NC1CC1)c1ccc(-n2cccc2)cc1 | -10.7% | -5.6% | 62.2* | 1.0% | 38.8 | -6.6%
CCCCc1c(O)n(-c2ccccc2)[nH]c1=O | / | / | 3.9 | 1.7% | -5.3 | /
OCCCn1c(-c2ccccc2)n[nH]c1=S | -18.8% | -19.9% | 20.8* | 3.5% | 36.8* | -1.0%
CC(=O)c1sc(N/N=C\c2c(O)ccc3ccccc23)nc1C | 10.1% | 4.3% | / | / | / | /
Cc1ccccc1NCCC(=O)Nc1ccc(F)cc1 | -10.0% | 3.4% | 16.3* | 0.0% | 37.6 | -1.1%
Cc1ccc(C(=O)Nc2scc(-c3ccccc3)c2C(=O)O)o1 | -11.5% | -4.8% | 14.3* | 1.1% | 35.2 | -19.4%
O=C(Nc1ccc2c(c1)Cc1ccccc1-2)c1cc2ccccc2o1 | 2.0% | 2.2% | / | / | / | /
Oc1ccc(-c2n[nH]c(=S)n2Cc2ccccc2)cc1 | 14.2% | ? | -0.4 | -4.9% | -11.6 | 8.91µM*
O=C(c1cc2ccc3cccnc3c2[nH]1)N1CCN(c2ccccc2)CC1 | / | -7.5% | / | / | / | /
O=C(NCc1cccs1)c1ccc([N+](=O)[O-])cc1Cl | -25.7% | -5.1% | 11.0* | 2.9% | 23.8 | 0.5%
Cc1ccc(-c2csc(NC(=O)c3ccccc3F)c2C(=O)O)cc1 | -2.6% | 10.0% | 39.3* | -27.4% | 100.2* | -4.2%
SMILES | RE007 growth inh | Tb PYK inh | Cycloheximide cs | FBPA Giardia inh | Shiga inhibitor | LmPK inh
COC(=O)[C@@H](NC(=O)N1CCc2nc(-c3ccc(OC)cc3C)c3c(c2C1)CO[C@@H](c1ccccc1)C3)C(C)C | / | / | / | 0.2%[12.9 µM] | / | 0.3%[11.5 µM]
CC(C)(C)c1ccc(-c2nnc3sc(-c4ccccn4)nn23)cc1 | 9.1% | ? | 46.2* | -16.3% | 91.3* | -2.1%
CCCN1Cc2cccc(C(=O)Nc3ccc(OC)cc3OC)c2C1=O | / | 1.7% | / | / | / | /
COc1ccc2oc(C(=O)OCC(=O)Nc3ccc(N4CCOCC4)cc3)c(C)c2c1 | 7.1% | -1.2% | / | / | / | /
COc1ccc(C(=O)Oc2cccc3cccnc23)cc1S(=O)(=O)N1CCOCC1 | 31.6µM* | -1.5% | 9.4 | -23.1% | -17.9 | 2.1%
Cc1ccc(/C=C/C(=O)Nc2ncc(C)s2)o1 | -9.5% | ? | 47.2* | ? | 68.6* | 0.0%
CC(C)c1ccc(NC(=O)CSc2nc3ccccc3nc2N2CCCC2)cc1 | -3.9% | -1.8% | 11.2 | -2.4% | 16.2* | -2.9%
O=[N+]([O-])c1ccccc1OCCCn1cnc2ccccc21 | 10.6% | 20.3% | 34.2* | ? | 54.0* | -0.4%
CN1CC[C@@]2(C)c3cc(O)ccc3N(C)[C@@H]12 | -8.1%[18.4 µM] | -21.3% | / | 4.46µM* | / | /
O=C(CN(C(=O)c1csnn1)c1ccc(F)c(Cl)c1)NC1CCCCC1 | -8.8% | 1.6% | 30.1* | / | 50.7 | -3.7%
COc1ccccc1NC(=O)Nc1nnc(C(C)c2ccccc2)s1 (centres undefined) | -3.3% | 2.0% | 1.8 | 7.7% | 12.4 | -3.3%
O=C(NCc1cccs1)C12CC3CC(CC(C3)C1)C2 | 26.4% | -22.1% | -0.6 | 3.1% | 20.6 | 1.0%
COCc1cc(C)nc(SCC(=O)Nc2ccc3c(c2)OCCO3)c1C#N | 1.3% | 3.7% | 11.0* | / | 19.1 | -8.8%
CC(C)(C)Nc1nc(C#N)nc(Nc2ccccc2)n1 | / | / | / | -10.6% | / | /
O=C(NCc1cccs1)c1csc2ccccc12 | 1.7% | 5.1% | 25.0* | -1.4% | 32.7 | 2.8%
CCC1(CC)Cc2ccccc2-c2nc(NN)[nH]c(=O)c21 | -9.3% | 0.8% | 9.7 | ? | 3.0 | 0.9%
Fc1ccc(-c2n[nH]c(=S)n2Cc2ccccc2)cc1 | 11.6% | ? | -9.3 | 20.7% | -9.5 | -26.6%
O=C(Nc1ccccc1)C1=C[C@H](C2CCCCC2)C[C@H](OCCCCO)O1 | 1.5% | -0.1% | / | / | / | /
CC(=O)c1ccc(NC(=O)CCOc2cc(C)ccc2C)cc1 | 3.7% | 0.0% | 41.3* | -0.6% | 115.1* | 5.3%
Cc1ccc(CSc2nc3cccnc3n2Cc2ccc(C(=O)NCCc3cccs3)cc2)cc1 | / | 4.0% | / | / | / | /
Cc1ccc(NC(=O)CSc2nc3ccccc3nc2N2CCCC2)cc1 | -10.6% | -3.0% | 20.9* | 10.2% | 32.5* | -7.9%
COc1cccc(Cn2c(=O)c(CCc3ccccc3)nc3cnc(OC)nc32)c1 | / | 0.8% | / | 4.5% | / | /
CCOC(=O)c1sc(=NC(=O)c2ccc(OC)c(OC)c2)n(C)c1C | 2.9% | -0.1% | 37.2 | 2.4% | 85.5* | -0.9%
CCN(CC)C(=O)c1sc(NC(=O)c2ccc3c(c2)OCO3)c(C(N)=O)c1C | 4.0% | -6.6% | 42.3* | / | 24.9 | -8.4%
CCOC(=O)C(=O)Nc1nccs1 | 14.3% | 4.4% | -5.6 | -16.3% | 21.4 | 0.6%
CC(=O)Nc1cccc(C(=O)OCC(=O)NC(=O)c2ccccc2)c1 | 6.4% | 3.7% | / | / | / | /
CCN(CC)CCNC(=O)c1ccc(-n2c(-c3ccccc3)cc3c2CCCC3)cc1 | / | 5.5% | / | / | / | /
